Test system: Plasmodium falciparum
Experiment: GSK_TCMDC: Inhibition of Plasmodium falciparum 3D7 in whole red blood cells, using parasite LDH activity as an index of growth. Test compounds present at 2uM
Format: functional

Compound | Inhibition [%]
CS(=O)(=O)CCN(CCS(C)(=O)=O)Cc1ccc(-c2ccc3ncnc(Nc4ccc(OCc5cccc(F)c5)c(Cl)c4)c3c2)o1.Cc1ccc(S(=O)(=O)O)cc1 | 90
O=C(NCc1ccc(Cl)c(Cl)c1)c1ccc(C2CCN(Cc3ccc4[nH]cnc4c3)CC2)cc1 | 100
COc1ccc(C(=O)NCC(C)(C)c2nc(-c3ccc(Cl)c(O)c3)c(-c3ccncc3)[nH]2)cc1OCCN(C(C)C)C(C)C.Cl | 100
COc1ccc2nc3cc(Cl)ccc3c(NCCCCN3CCNCC3)c2c1.Cl | 100
c1cc(Nc2nccc(-c3cnn4ncccc34)n2)cc(-c2cnco2)c1 | 96
Cc1[nH]c(C)c(-c2ccc(Oc3cccc(Cl)c3)cc2)c(=O)c1Cl | 99
CN1CCCN(c2ccnc3cc4c(cc23)N(C(=O)c2ccccc2Cl)CC4)CC1.Cl | 88
COc1ccc(C(=O)NC2CCN(c3ccnc4cc(Cl)ccc34)C2)cc1.O=C(O)C(F)(F)F (stereo not given) | 100
CCN(CCCN1CCCCC1)c1cc(C)nc(Nc2ccc(OC)cc2)n1.O=C(O)C(F)(F)F | 100
NCCCN(Cc1ccc(Cl)c(Cl)c1)C(=O)Nc1ccc(Cl)c(Cl)c1 | 93
CCCCSc1nc2c(c(=O)n1Cc1ccco1)C1(CCCCC1)Cc1ccccc1-2 | 96
CN(C)CCOc1ccc(/C(=C(/CCCn2ccnc2)c2ccccc2)c2ccc(O)cc2)cc1 | 100
CCCN1CCC=C(c2cccc(Nc3nccc(Nc4cc(OC)ccc4C)n3)c2)C1.Cl | 88
O=C(CSc1cccc[n+]1[O-])c1ccc(Cc2ncc(C(F)(F)F)cc2Cl)s1 | 99
CCN(CC)CCN(Cc1ccc(-c2ccc(C(F)(F)F)cc2)cc1)C(=O)Cn1c(CCc2cccc(F)c2F)cc(=O)c(C)c1C.O=C(O)C(O)C(O)C(=O)O | 97
Br.N=C(N)Nc1nc(-c2cccc(NC(=O)C(F)(F)F)c2)cs1 | 94
CS(=O)(=O)c1ccc2c(c1)CCN(CCC1CCC(NC(=O)C(=Cc3ccc(Cl)cc3Cl)c3ccc(-c4ccccc4)cc3)CC1)CC2 (stereo not given) | 81
COc1ccc(N2CCN(c3nc(Nc4ccc(NC(C)=O)cc4)nc(N4CCCC4)n3)CC2)cc1 | 91
O=C(Nc1ccc(Oc2ccc(OC(F)(F)F)cc2)cc1)c1ccco1 | 90
O=C(Nc1ccc(Cl)cc1)Nc1cccc(-c2ccc(-c3nc4ccccc4[nH]3)cc2)c1 | 87

Compound | Inhibition [%]
CCCCCC(C)C(C)c1cc(O)c2c(c1)OC(C)(C)C=C2c1cc[n+]([O-])cc1 (stereo not given) | 91
COc1cc(-n2c(CN3CCCC3)nc3cc(-c4ccc(Cl)cc4)sc3c2=O)ccc1OCCN1CCCC1.O=C(O)C(F)(F)F | 94
O=C(/C=C/c1ccc(C(F)(F)F)cc1)NCCCCCN1CCCN(C(=O)Nc2ccc(F)c(Cl)c2)CC1 | 100
CCOC(=O)c1ccc(OCCCCCCOc2ccc(Br)cc2)cc1 | 98
O=S(=O)(c1cccc(C(F)(F)F)c1)N1CCC(CO)(Cc2cccc(C(F)(F)F)c2)CC1 | 100
O=C(Nc1cccc2ccccc12)N1CCC(NS(=O)(=O)c2cccc(C(F)(F)F)c2)CC1 | 95
O=C(NCCCN1CCCCC1)c1ccc(Nc2nccc(Nc3ccc(Oc4ccccc4)cc3)n2)cc1 | 100
CC(=O)Nc1ccc2[nH]cc(C3CCN(CCC4CCN(C(=O)/C=C/c5ccc(Cl)c(Cl)c5)CC4)CC3)c2n1 | 100
COc1ccc(CNC2CCN(C)CC2)cc1-c1ccc(S(=O)(=O)NCCc2ccccn2)c(F)c1.O=C(O)C(F)(F)F | 100
Cl.N=C(N)NN=Cc1ccc2c(c1)Cc1ccccc1-2 | 100
CC(C)(C)c1ccc(CN2CCC(CNC(=O)c3cc(-c4ccccc4F)cs3)C2)cc1.O=C(O)C(F)(F)F (stereo not given) | 100
CC(Cc1ccc(NC(=O)c2ccc(NCCc3ccccc3)cc2)cc1)NCCc1cccc(Cl)c1.Cl (stereo not given) | 92
O=C(Nc1ccc(S(=O)(=O)N2CCCC2)cc1)c1cc(-c2cccnc2)nc2ccc(Cl)cc12 | 97
COc1ccc(CN2CCCN(Cc3cccc(C(=O)Nc4ccc(C(C)(C)C)cc4)c3)CC2)cc1.O=C(O)C(F)(F)F | 98
C=C(C)CSc1nc2c(c(=O)n1CCc1ccccc1)C1(CCCC1)Cc1ccccc1-2 | 100
COc1ccc(-c2cnc3ccc(N4CCCC4)nn23)cc1OC.O=CO | 98
c1ccc2c(CNc3ccnc(NCc4cccc5ccccc45)n3)cccc2c1 | 99
O=C(N[C@H]1CCCC[C@H]1C(=O)O)c1ccccc1 | 95
CCCCc1ccc(C(=O)NC2CCN(C[C@H](O)c3ccnc4ccc(OC)cc34)CC2)cc1 | 91
Nc1cccc(CNCc2cccc(-c3cccc(-c4nc5cc(C(F)(F)F)ccc5[nH]4)c3)c2)c1.O=C(O)C(F)(F)F | 100

From ChEMBL document CHEMBL1157539, “Thousands of chemical starting points for antimalarial lead identification” (Nature, 2010)
